# Reference: ChEMBL document CHEMBL5724796, “Tm Shift (DSF) assay results for EUbOPEN Chemogenomics Library” (2024)
# Several values for one entry are separate records, joined by “and”; a condition that tells them apart may be missing. Equal entries are not always repeated. Non-standard residues stand in square brackets, D forms with d. Residues, ends and D or L forms follow the SMILES beside them. *: point of attachment. Benzoyl(4-OPh) = O=C(c1ccc(Oc2ccccc2)cc1)*; Lys(Et2) = CCN(CC)CCCC[C@H](N)C(=O)O; d(aIle) = CC[C@H](C)[C@@H](N)C(=O)O; Gly(cPent) = N[C@H](C(=O)O)C1CCCC1; NH(propargyl) = C#CCN*
# Assays:
# Settings in all cases: Compound concentration 20.0 uM
# [1] = target: Tyrosine-protein kinase ABL1 (Homo sapiens) (UniProt P00519)
# Chain of Tyrosine-protein kinase ABL1 (Homo sapiens) (P00519 whole entry): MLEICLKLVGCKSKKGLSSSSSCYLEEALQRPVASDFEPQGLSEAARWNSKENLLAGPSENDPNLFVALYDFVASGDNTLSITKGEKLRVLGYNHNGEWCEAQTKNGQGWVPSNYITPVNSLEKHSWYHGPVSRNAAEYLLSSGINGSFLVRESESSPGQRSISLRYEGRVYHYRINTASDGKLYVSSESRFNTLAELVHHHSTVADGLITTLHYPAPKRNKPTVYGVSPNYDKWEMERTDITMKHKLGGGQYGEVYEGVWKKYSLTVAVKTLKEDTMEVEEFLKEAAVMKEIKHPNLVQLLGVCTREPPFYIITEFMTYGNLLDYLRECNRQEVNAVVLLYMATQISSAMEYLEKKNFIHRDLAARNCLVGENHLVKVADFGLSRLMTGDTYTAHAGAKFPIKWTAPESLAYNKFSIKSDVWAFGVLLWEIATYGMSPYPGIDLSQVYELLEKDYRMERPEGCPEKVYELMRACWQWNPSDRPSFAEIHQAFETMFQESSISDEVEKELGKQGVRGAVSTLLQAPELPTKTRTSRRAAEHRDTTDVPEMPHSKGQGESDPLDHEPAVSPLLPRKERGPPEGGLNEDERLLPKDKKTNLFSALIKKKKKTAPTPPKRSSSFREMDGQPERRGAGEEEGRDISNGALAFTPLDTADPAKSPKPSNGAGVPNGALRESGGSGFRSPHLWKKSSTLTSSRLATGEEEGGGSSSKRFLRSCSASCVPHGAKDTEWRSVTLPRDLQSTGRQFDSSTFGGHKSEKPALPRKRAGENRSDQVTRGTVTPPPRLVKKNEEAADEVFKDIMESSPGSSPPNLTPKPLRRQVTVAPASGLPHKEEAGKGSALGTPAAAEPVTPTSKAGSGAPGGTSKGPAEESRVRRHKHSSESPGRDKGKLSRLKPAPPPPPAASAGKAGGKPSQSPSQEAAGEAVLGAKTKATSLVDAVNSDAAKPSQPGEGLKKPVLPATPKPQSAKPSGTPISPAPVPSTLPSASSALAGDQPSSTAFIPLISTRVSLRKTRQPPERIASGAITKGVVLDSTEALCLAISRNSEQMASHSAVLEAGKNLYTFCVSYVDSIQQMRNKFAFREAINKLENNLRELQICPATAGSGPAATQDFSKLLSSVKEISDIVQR
# [2] = target: Bromodomain-containing protein 4 (Homo sapiens) (UniProt O60885)
# [3] = target: Cyclin-dependent kinase 2 (Homo sapiens) (UniProt P24941)
# [4] = target: Casein kinase I isoform delta (Homo sapiens) (UniProt P48730)
# Chain of Casein kinase I isoform delta (Homo sapiens) (P48730 whole entry, looked up, canonical isoform): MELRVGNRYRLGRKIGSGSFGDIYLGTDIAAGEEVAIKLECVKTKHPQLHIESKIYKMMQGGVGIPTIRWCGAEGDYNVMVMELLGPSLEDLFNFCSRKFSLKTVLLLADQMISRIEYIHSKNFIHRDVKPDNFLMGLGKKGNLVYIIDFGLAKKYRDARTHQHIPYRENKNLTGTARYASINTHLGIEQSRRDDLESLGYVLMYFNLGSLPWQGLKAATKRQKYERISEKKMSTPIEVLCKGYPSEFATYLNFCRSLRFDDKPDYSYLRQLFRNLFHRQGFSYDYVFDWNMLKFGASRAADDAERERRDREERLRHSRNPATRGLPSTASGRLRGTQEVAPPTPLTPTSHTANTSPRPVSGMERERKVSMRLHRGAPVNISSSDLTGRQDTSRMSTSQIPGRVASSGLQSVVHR
# [5] = target: Glycogen synthase kinase-3 beta (Homo sapiens) (UniProt P49841)
# Chain of Glycogen synthase kinase-3 beta (Homo sapiens) (P49841 whole entry, looked up): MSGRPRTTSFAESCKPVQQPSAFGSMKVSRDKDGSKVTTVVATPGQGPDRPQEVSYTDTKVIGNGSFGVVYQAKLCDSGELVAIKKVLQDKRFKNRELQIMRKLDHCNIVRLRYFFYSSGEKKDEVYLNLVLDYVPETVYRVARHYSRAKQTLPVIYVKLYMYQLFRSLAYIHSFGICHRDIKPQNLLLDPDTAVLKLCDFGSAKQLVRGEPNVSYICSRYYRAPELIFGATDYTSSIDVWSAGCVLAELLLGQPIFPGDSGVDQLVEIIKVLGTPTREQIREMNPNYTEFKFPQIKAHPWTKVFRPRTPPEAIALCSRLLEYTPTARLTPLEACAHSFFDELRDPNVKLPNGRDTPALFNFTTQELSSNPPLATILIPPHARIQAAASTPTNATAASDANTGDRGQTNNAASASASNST
# [6] = target: Mitogen-activated protein kinase 1 (Homo sapiens) (UniProt P28482)
# Chain of Mitogen-activated protein kinase 1 (Homo sapiens) (P28482 whole entry): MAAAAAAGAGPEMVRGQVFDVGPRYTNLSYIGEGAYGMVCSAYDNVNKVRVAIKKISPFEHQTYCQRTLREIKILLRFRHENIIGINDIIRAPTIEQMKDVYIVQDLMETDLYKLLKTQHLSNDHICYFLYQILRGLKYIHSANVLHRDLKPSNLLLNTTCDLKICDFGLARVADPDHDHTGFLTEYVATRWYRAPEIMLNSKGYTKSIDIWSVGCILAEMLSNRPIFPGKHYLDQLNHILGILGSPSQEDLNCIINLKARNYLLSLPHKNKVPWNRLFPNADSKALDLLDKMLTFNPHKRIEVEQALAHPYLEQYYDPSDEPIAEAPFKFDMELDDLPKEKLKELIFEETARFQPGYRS
# [7] = target: T1, Aurora kinase A (Homo sapiens) (UniProt O14965)
# T1 sequence (whole entry): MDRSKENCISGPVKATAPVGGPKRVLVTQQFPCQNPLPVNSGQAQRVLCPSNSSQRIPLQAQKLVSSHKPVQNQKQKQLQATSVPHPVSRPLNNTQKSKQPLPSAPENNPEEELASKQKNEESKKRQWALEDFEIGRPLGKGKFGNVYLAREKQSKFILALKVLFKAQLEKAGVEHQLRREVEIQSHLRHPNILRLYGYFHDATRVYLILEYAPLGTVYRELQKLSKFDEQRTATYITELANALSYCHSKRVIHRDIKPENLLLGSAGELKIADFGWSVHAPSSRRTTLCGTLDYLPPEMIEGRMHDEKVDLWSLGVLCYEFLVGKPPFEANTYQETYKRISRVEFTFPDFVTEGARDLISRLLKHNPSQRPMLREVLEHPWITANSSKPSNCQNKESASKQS
# [8] = target: T2, Transcription intermediary factor 1-alpha (Homo sapiens) (UniProt O15164)
# T2 sequence (whole entry): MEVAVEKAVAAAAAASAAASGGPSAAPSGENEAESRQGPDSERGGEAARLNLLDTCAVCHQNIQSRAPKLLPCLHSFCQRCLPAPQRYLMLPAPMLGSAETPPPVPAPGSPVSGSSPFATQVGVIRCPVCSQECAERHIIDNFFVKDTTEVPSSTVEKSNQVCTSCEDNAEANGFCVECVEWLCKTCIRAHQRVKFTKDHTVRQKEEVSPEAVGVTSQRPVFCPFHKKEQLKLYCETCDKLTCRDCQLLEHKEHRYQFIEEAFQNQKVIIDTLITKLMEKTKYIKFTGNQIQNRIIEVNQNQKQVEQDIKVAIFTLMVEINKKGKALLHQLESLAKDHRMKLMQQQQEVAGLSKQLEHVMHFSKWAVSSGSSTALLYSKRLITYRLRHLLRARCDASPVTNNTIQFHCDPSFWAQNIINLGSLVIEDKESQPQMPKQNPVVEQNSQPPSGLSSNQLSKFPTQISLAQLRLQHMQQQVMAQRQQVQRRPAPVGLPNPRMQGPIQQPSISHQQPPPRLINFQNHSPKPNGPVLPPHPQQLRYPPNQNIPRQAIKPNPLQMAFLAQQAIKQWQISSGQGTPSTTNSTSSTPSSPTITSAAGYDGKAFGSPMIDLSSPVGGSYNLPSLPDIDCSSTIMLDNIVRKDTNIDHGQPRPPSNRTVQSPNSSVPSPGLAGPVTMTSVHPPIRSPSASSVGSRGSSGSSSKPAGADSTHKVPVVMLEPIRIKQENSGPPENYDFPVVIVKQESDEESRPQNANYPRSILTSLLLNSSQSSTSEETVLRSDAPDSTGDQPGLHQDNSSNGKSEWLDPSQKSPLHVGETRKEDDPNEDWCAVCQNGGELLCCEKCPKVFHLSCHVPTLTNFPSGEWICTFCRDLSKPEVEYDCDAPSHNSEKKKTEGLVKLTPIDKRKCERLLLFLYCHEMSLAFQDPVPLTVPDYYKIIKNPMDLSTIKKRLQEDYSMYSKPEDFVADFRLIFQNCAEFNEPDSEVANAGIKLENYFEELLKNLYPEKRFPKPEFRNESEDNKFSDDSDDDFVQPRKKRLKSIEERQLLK
smiles,measurement,setting,value
C/C(=N\NC(=O)c1cccc(S(=O)(=O)N2CCOCC2)c1)c1cc(Cl)ccc1O,ΔTm,[1],0.81 °C
same,ΔTm,[2],-2.01 °C
same,ΔTm,[3],0.83 °C
same,ΔTm,[4],0.6 °C
same,ΔTm,[5],1.53 °C
same,ΔTm,[6],0.14 °C
same,ΔTm,[7],-0.56 °C
same,ΔTm,[8],2.31 °C
CCO/N=C1\c2ccccc2-c2nc(C#N)c(C#N)nc21,ΔTm,[1],0.39 °C and 0.29 °C
same,ΔTm,[2],-1.18 °C and -1.1 °C
same,ΔTm,[3],0.59 °C and 0.08 °C
same,ΔTm,[4],-1.52 °C and -1.06 °C
same,ΔTm,[5],0.4 °C and -0.71 °C
same,ΔTm,[6],-0.11 °C and -0.98 °C
same,ΔTm,[7],-2.42 °C and -1.91 °C
same,ΔTm,[8],0.92 °C and 0.33 °C
O=C(NNc1ccccn1)c1ccccn1,ΔTm,[1],0.12 °C
same,ΔTm,[2],-1.77 °C
same,ΔTm,[3],-0.03 °C
same,ΔTm,[4],-0.33 °C
same,ΔTm,[5],-0.62 °C
same,ΔTm,[6],0.17 °C
same,ΔTm,[7],-0.43 °C
same,ΔTm,[8],0.92 °C
COc1ccc(C(CN(C)C)C2(O)CCCCC2)cc1 (stereo not given),ΔTm,[1],0.51 °C
same,ΔTm,[2],-2.55 °C
same,ΔTm,[3],-0.01 °C
same,ΔTm,[4],-0.1 °C
same,ΔTm,[5],-0.27 °C
same,ΔTm,[6],0.12 °C
same,ΔTm,[7],-1.68 °C
same,ΔTm,[8],-0.25 °C
COc1cc(O)c2c(c1)/C=C\C[C@H](O)[C@H](O)C(=O)/C=C\C[C@H](C)OC2=O,ΔTm,[1],6.88 °C
same,ΔTm,[2],-0.9 °C
same,ΔTm,[3],0 °C
same,ΔTm,[4],0.3 °C
same,ΔTm,[5],0 °C
same,ΔTm,[6],0 °C
same,ΔTm,[7],0 °C
same,ΔTm,[8],-0.14 °C
CNC(=O)c1cc(C(=O)NC2CC2)cn(Cc2ccccc2)c1=O,ΔTm,[1],0.09 °C
same,ΔTm,[2],-0.92 °C
same,ΔTm,[3],0.1 °C
same,ΔTm,[4],-0.13 °C
same,ΔTm,[5],-0.62 °C
same,ΔTm,[6],0.15 °C
same,ΔTm,[7],-2.45 °C
same,ΔTm,[8],0.41 °C
CCCCCn1c(C)c(C(=O)c2cccc3ccccc23)c2ccccc21,ΔTm,[1],0.2 °C
same,ΔTm,[2],-0.88 °C
same,ΔTm,[3],0.76 °C
same,ΔTm,[4],0.04 °C
same,ΔTm,[5],-0.36 °C
same,ΔTm,[6],0.95 °C
same,ΔTm,[7],-2.46 °C
same,ΔTm,[8],0.22 °C
COc1ccc(N(C(=O)Oc2c(C)cccc2C)c2ccnc(Nc3ccc(N4CCN(C)CC4)cc3)n2)c(OC)c1,ΔTm,[1],9.28 °C
same,ΔTm,[2],-0.9 °C
same,ΔTm,[3],0.75 °C
same,ΔTm,[4],0.09 °C
same,ΔTm,[5],1.59 °C
same,ΔTm,[6],0.08 °C
same,ΔTm,[7],0.66 °C
same,ΔTm,[8],-0.91 °C
CN1[C@@H]2CC[C@H]1C[C@@H](OC(c1ccc(F)cc1)c1ccc(F)cc1)C2,ΔTm,[1],0.58 °C
same,ΔTm,[2],-2.87 °C
same,ΔTm,[3],0.08 °C
same,ΔTm,[4],-0.16 °C
same,ΔTm,[5],-0.54 °C
same,ΔTm,[6],0.11 °C
same,ΔTm,[7],-2.6 °C
same,ΔTm,[8],-0.2 °C
O=C1C(P(=O)(O)O)CCCN1O (stereo not given),ΔTm,[1],0.38 °C
same,ΔTm,[2],-1.37 °C
same,ΔTm,[3],0.09 °C
same,ΔTm,[4],-0.23 °C
same,ΔTm,[5],-1.56 °C
same,ΔTm,[6],0.01 °C
same,ΔTm,[7],-2.37 °C
same,ΔTm,[8],-0.05 °C
CN(Cc1cccc(-c2ccncc2)c1)C(=O)Oc1ccc(-c2ccc(C(N)=O)cc2)cc1,ΔTm,[1],0.52 °C
same,ΔTm,[2],0.54 °C
same,ΔTm,[3],0.45 °C
same,ΔTm,[4],-0.05 °C
same,ΔTm,[5],0.86 °C
same,ΔTm,[6],0.04 °C
same,ΔTm,[7],-1.82 °C
same,ΔTm,[8],0.18 °C
O=[N+]([O-])c1cc(O)c(O)c([N+](=O)[O-])c1,ΔTm,[1],0.3 °C
same,ΔTm,[2],2.94 °C
same,ΔTm,[3],1.19 °C
same,ΔTm,[4],-0.22 °C
same,ΔTm,[5],-0.11 °C
same,ΔTm,[6],0.24 °C
same,ΔTm,[7],0.17 °C
same,ΔTm,[8],3.59 °C
C#CCNC(=O)[C@H](CO)NC(=O)[C@H](CCCCN(CC)CC)NC(=O)[C@H](NC(=O)[C@@H](NC(=O)c1ccc(Oc2ccccc2)cc1)C1CCCC1)[C@@H](C)CC ({Benzoyl(4-OPh)}-[Gly(cPent)][d(aIle)][Lys(Et2)]S-{NH(propargyl)}),ΔTm,[1],0.66 °C
same,ΔTm,[2],-3.19 °C
same,ΔTm,[3],-0.21 °C
same,ΔTm,[4],0.55 °C
same,ΔTm,[5],-0.46 °C
same,ΔTm,[6],0.25 °C
same,ΔTm,[7],0.59 °C
same,ΔTm,[8],-3.76 °C
C(=C\c1ccccc1)/CN1CCN(CCOC(c2ccccc2)c2ccccc2)CC1,ΔTm,[1],0.28 °C
same,ΔTm,[2],-3.78 °C
same,ΔTm,[3],-0.38 °C
same,ΔTm,[4],-0.31 °C
same,ΔTm,[5],-0.82 °C
same,ΔTm,[6],0.07 °C
same,ΔTm,[7],-2.65 °C
same,ΔTm,[8],-2.32 °C
CN(C)NC(=O)CCC(=O)O,ΔTm,[1],0.19 °C
same,ΔTm,[2],-2.43 °C
same,ΔTm,[3],-0.11 °C
same,ΔTm,[4],-0.1 °C
same,ΔTm,[5],-0.76 °C
same,ΔTm,[6],0.1 °C
same,ΔTm,[7],-2.27 °C
same,ΔTm,[8],-0.24 °C
N[C@H]1CC[C@H](N[C@@H]2C[C@H]2c2ccccc2)CC1,ΔTm,[1],0.04 °C
same,ΔTm,[2],-1.89 °C
same,ΔTm,[3],0.04 °C
same,ΔTm,[4],-0.14 °C
same,ΔTm,[5],-0.74 °C
same,ΔTm,[6],0 °C
same,ΔTm,[7],-1.42 °C
same,ΔTm,[8],0.93 °C
C=CCO/N=C1\c2ccccc2-c2nc(C#N)c(C#N)nc21,ΔTm,[1],0.13 °C
same,ΔTm,[2],-2.12 °C
same,ΔTm,[3],0.55 °C
same,ΔTm,[4],-1.63 °C
same,ΔTm,[5],0.17 °C
same,ΔTm,[6],-0.02 °C
same,ΔTm,[7],-2.47 °C
same,ΔTm,[8],0.9 °C
COc1cc(C)[nH]c(=O)c1CNC(=O)c1c(C)n([C@H](C)C2CCN(CC(F)(F)F)CC2)c2ccccc12,ΔTm,[1],0.27 °C
same,ΔTm,[2],-2.03 °C
same,ΔTm,[3],-0.09 °C
same,ΔTm,[4],0.08 °C
same,ΔTm,[5],-0.64 °C
same,ΔTm,[6],-0.27 °C
same,ΔTm,[7],0.25 °C
same,ΔTm,[8],-1.56 °C
CS(=O)(=O)Nc1ccc(-c2coc3cc(OCc4cccc(C(=O)O)c4)ccc3c2=O)cc1,ΔTm,[1],-0.03 °C
same,ΔTm,[2],0.08 °C
same,ΔTm,[3],0.07 °C
same,ΔTm,[4],-0.49 °C
same,ΔTm,[5],-0.46 °C
same,ΔTm,[6],0.64 °C
same,ΔTm,[7],-0.26 °C
same,ΔTm,[8],0.89 °C
O=C1C(P(=O)(O)O)CC(O)N1O (stereo not given),ΔTm,[1],0.12 °C
same,ΔTm,[2],0.66 °C
same,ΔTm,[3],-0.03 °C
same,ΔTm,[4],-0.38 °C
same,ΔTm,[5],-0.77 °C
same,ΔTm,[6],0.16 °C
same,ΔTm,[7],-2.18 °C
same,ΔTm,[8],-0.46 °C
COc1cn(-c2ccc(-n3cccn3)cc2F)nc(-c2ccnn2-c2ccccc2)c1=O,ΔTm,[1],0.53 °C
same,ΔTm,[2],0.2 °C
same,ΔTm,[3],1.24 °C
same,ΔTm,[4],0.13 °C
same,ΔTm,[5],0.96 °C
same,ΔTm,[6],0.22 °C
same,ΔTm,[7],-1.86 °C
same,ΔTm,[8],-0.41 °C
C[C@]12CC[C@@H]3c4ccc(O)cc4C[C@@H](CCCCCCCCC[S+]([O-])CCCC(F)(F)C(F)(F)F)[C@H]3[C@@H]1CC[C@@H]2O (stereo not given in full),ΔTm,[1],-4.09 °C
same,ΔTm,[2],-2.93 °C
same,ΔTm,[3],0 °C
same,ΔTm,[4],-4.77 °C
same,ΔTm,[5],0.72 °C
same,ΔTm,[6],-12 °C
same,ΔTm,[7],-0.16 °C
